Structures are written as SMILES.

The first assay has as its system Plasmodium falciparum. As to the kind of experiment: GSK_TCMDC: Inhibition of Plasmodium falciparum Dd2 in whole red blood cells, using parasite LDH activity as an index of growth. Test compounds present at 2uM. Format: functional.
As a reminder, the Inhibition is the relative decrease from the control value, in per cent. A higher Inhibition goes with a response far below the control. For the compound `COc1ccc2ncc(F)c(CCN3CCC[C@H](CNCc4ccc5c(n4)NC(=O)CS5)C3)c2n1.Cl`, the Inhibition came to 34%. Still for that read-out and setting: the result for `Cc1cc(N[C@@H](Cc2ccccc2)C(=O)NCc2cccc(F)c2)nc(NCCc2ccc(F)cc2)n1.O=C(O)C(F)(F)F` reads 69%. In turn, `CCNc1cc(C(=O)NC(Cc2ccccc2)C(O)CNC2CCSCC2)cc(N2CCCC2=O)c1` (centres undefined) yielded an Inhibition of 98%. The same measure, in the same setting: the result for `CC(=O)N(Cc1nc(-c2cc(Cl)c(Cl)s2)cs1)c1c(C)cccc1C` reads 95%.

In a further assay the test system is HepG2. As to the kind of experiment: GSK_TCMDC: Percent inhibition of human HepG2 cell line. Test compounds present at 10uM. Format: functional.
For `CN1CCN(c2cc(-c3cccc(C(F)(F)F)c3)nc(-c3ccncc3)n2)CC1`, the Inhibition is listed as 38%. As for `O=C(Nc1ccc(OC2CCN(Cc3ccccc3)CC2)c(Cl)c1)c1ccsc1.O=C(O)C(F)(F)F`, the Inhibition turned out to be 3%.

In the case of `CN1CCN(Cc2ccc(OCc3cccc(COc4ccc(CN5CCN(C)CC5)cc4I)c3)c(I)c2)CC1.Cl`, the Inhibition is listed as 93%. `CCOC(=O)N1CCN(CCCCNc2c3ccc(Cl)cc3nc3ccc(OC)cc23)CC1.Cl` gave an Inhibition of 25%. As to `Cc1cccc2nc(-c3ccc(-c4cccc(CNCCCNS(C)(=O)=O)c4)cc3)[nH]c12.O=C(O)C(F)(F)F`, the Inhibition was 5%.

Take `COc1ccc2nc(N3CCNCC3)nc(NCCCc3ccccc3)c2c1.Cl`: the Inhibition was found to be 31%. Still for that read-out and setting: in the case of `N#Cc1ccc(C(=O)NC2CCN(CCCCCNC(=O)/C=C/c3ccc(Cl)c(Cl)c3)CC2)cc1` it was 13%; in that of `O=C(Cc1ccc(Cl)cc1)NC1CCN(c2ccnc3cc(Cl)ccc23)C1.O=C(O)C(F)(F)F` (centres undefined), 13%.

The compound `Cc1nn(-c2cccc(C(F)(F)F)c2)c2sc(C(=O)NC3CCN(C(C)C)CC3)cc12` had an Inhibition of 98%.

Regarding `Cc1ccccc1C1CCN(c2ncc(C(=O)NC3CC3)cc2Cl)CC1.O=C(O)C(F)(F)F`, the Inhibition is 22%. `CCN(CC)CCN(Cc1ccc(-c2ccc(C(F)(F)F)cc2)cc1)C(=O)Cn1cc(Cc2cnn(C)c2)c(=O)nc1/C=C/c1ccc(F)cc1.O=C(O)C(O)C(O)C(=O)O` yielded an Inhibition of 6%. Still for that read-out and setting: in the case of `Cc1cc(N2CC=CCC2)nc(NC(=N)Nc2ccc(Br)cc2)n1` it was 10%; in that of `CN1CCN(c2ccc(Nc3ccnc4ccc(-c5ccccc5)cc34)cc2)CC1`, 20%; in that of `Cc1cc(-c2ccc(CNC3CCN(C)CC3)cc2)ccc1S(=O)(=O)NCc1ccccc1.O=C(O)C(F)(F)F`, 52%. In the case of `O=C(Nc1cccc(-c2nc3ccccc3[nH]2)c1)c1cccc(NC(=O)c2ccco2)c1`, the Inhibition is listed as 9%. In the case of `Cc1ccc(C(=O)Nc2ccc(Nc3ccnc4cc(-c5ccccn5)ccc34)cc2O)cc1.Cl`, the Inhibition was determined as 100%. For `COc1cc(OC)c2c(C)cc(NCCCN3CCOCC3)nc2c1`, the Inhibition stood at 6%.

As to `CS(=O)(=O)CCCNCc1ccc(-c2cc3c(Nc4ccc(OCc5ccccc5)cc4)ncnc3cn2)o1`, the Inhibition is 10%. As for `O=[N+]([O-])c1cccc(NC(=S)N2CCCN(Cc3ccc(F)cc3F)CC2)c1`, the Inhibition turned out to be 5%. Compound `CC(C)Nc1cc(C(=O)N[C@@H](Cc2ccccc2)[C@H](O)CNC(C)(C)c2cccc(C(F)(F)F)c2)cc(N2CCCCS2(=O)=O)c1.O=CO` registered an Inhibition of 9%. `COc1ccc(CNCc2ccc(-c3cccc(-c4nc5cccc(C)c5[nH]4)c3)cc2)cc1.O=C(O)C(F)(F)F`: the Inhibition was 69%. Still for that read-out and setting: the result for `Cc1cc(NCCCN2CCCC2=O)n2c(nc3ccccc32)c1C#N` reads 4%.

The compound `Cc1ccccc1C1CCN(c2ccc(C(=O)Nc3ccc(F)cc3)cn2)CC1.O=C(O)C(F)(F)F` displayed an Inhibition of 45%. The compound `Cc1ccccc1N1CCN(c2ccc(C(=O)NC3CC3)cn2)CC1.O=C(O)C(F)(F)F` registered an Inhibition of 14%. As for `CC(C)(C)c1ccc(S(=O)(=O)Nc2ccccc2Cn2nc(N3CCNCC3)ccc2=O)cc1.O=C(O)C(F)(F)F`, the Inhibition was determined as 0%. Consider `Cc1[nH]c(C)c(-c2ccc(OCc3cc(F)cc(F)c3)nc2)c(=O)c1Br`, for which the Inhibition was 37%. The same measure, in the same setting: the result for `COc1cc(CN2CCC(N3CCc4cc(NC(=O)c5cc(C)on5)ccc43)C2)ccc1F` (centres undefined) reads 1%. Same read-out and setting: in the case of `N#Cc1ccc(N(CCOC(=O)c2ccc(Br)s2)Cc2ccccc2C(F)(F)F)cc1C(F)(F)F` it was 8%; in that of `O=C(Nc1ccc(Cl)c(C(F)(F)F)c1)NC1CCN(CCCCCNC(=O)C2CC2c2ccc(Cl)c(Cl)c2)CC1` (centres undefined), 79%; in that of `CN1CCN(S(=O)(=O)c2cccc(Nc3nccc(N(C)c4ccc5c(c4)nc(NC(=O)c4cccs4)n5C)n3)c2)CC1`, 25%. With `C#CCNC(=O)c1ccc(-c2ccnc(Nc3cccc(CCCN4CCOCC4)c3)n2)s1`, the Inhibition amounted to 54%.

The compound `Cc1cccc2nc(-c3ccc(-c4cccc(CN5CCN(c6ccncc6)CC5)c4)cc3)[nH]c12.O=C(O)C(F)(F)F` registered an Inhibition of 50%. For the compound `C=CCNc1cc(-c2ccccn2)nc(-c2ccccn2)n1`, the Inhibition amounted to 78%.

For the compound `O=C(Nc1ccc(-c2ccccc2)cc1)Nc1cccc(OCCN2CCCC2)c1.O=C(O)C(F)(F)F`, the Inhibition is 11%.

In turn, `Br.Cn1c(=N)n(CC(=O)OCc2ccc(OCc3ccccc3)cc2)c2ccccc21` gave an Inhibition of 5%. On the same count and under the same terms, the result for `O=C(Nc1cccc(-c2cccc(-c3nc4cc(C(F)(F)F)ccc4[nH]3)c2)c1)c1cccnc1Cl` reads 56%. `COc1ccc2ncc(F)c(CCN3CCC[C@H](CNCc4ccc5c(n4)NC(=O)CS5)C3)c2n1.Cl` gave an Inhibition of 16%.

For `Cc1cc(N[C@@H](Cc2ccccc2)C(=O)NCc2cccc(F)c2)nc(NCCc2ccc(F)cc2)n1.O=C(O)C(F)(F)F`, the Inhibition is given as 0%. The same measure, in the same setting: the result for `CCNc1cc(C(=O)NC(Cc2ccccc2)C(O)CNC2CCSCC2)cc(N2CCCC2=O)c1` (centres undefined) reads 0%; that for `CC(=O)N(Cc1nc(-c2cc(Cl)c(Cl)s2)cs1)c1c(C)cccc1C`, 5%.

(Values after ChEMBL document CHEMBL1157539, “Thousands of chemical starting points for antimalarial lead identification” (Nature, 2010).)
